Molecules are shown by their SMILES. Records with an inconclusive call do not appear. Where a call stands in place of a potency, no number is given. Calls of active or inactive are those of the source. Unless noted, the call rests on the fitted dose curve.

Consider 36 compounds from PubChem BioAssay (Tox21).
Potency means the concentration at half of the fitted maximal effect.

Sequence of D(2) dopamine receptor (Homo sapiens) (P14416 whole entry, looked up): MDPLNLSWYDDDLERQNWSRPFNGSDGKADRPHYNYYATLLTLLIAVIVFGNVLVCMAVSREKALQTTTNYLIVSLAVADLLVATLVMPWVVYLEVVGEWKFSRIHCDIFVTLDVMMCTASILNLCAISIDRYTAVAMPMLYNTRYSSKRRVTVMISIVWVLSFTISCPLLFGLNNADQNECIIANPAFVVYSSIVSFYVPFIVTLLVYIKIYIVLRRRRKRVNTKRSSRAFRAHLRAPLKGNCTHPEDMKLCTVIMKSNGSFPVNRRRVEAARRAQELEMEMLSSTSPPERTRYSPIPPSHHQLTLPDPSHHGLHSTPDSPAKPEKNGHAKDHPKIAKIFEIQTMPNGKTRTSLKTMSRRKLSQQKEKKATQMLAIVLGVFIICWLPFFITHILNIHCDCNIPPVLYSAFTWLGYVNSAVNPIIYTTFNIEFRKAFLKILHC

In one test the target is D(2) dopamine receptor (Homo sapiens) (UniProt P14416). Description: Dopamine D2 receptor (DRD2) small molecule agonists, cell-based qHTS assay (AID 1963594). Further: nearly all actives have a fitted effect of over 35% in size. Conditions: HEK293-DRD2 cAMP HTRF, agonist mode, 30 min; series mostly up to 92.4 µM. The gist of the method:
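HEK293 cells stably expressing human DRD2, pre-treated with PDE inhibitor Ro20-1724 (0.1 mM final) and compound 10 min at room temperature, then stimulated with NKH477 (200nM […]) for 30 min. cAMP read by HTRF (665/620 nm).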
For `CCN(CC)c1ccc2c(-c3ccc(S(=O)(=O)O)cc3S(=O)(=O)[O-])c3ccc(=[N+](CC)CC)cc-3oc2c1`, the Potency is 24.5 µM (active). Same read-out and setting: next, `COc1ccc(/C=C/S(=O)(=O)NC(=O)c2ccc(C)cc2Cl)cc1`: “inactive”.

Regarding `C=CC(=O)OCC(Br)CBr` (stereo not given), the Potency result is “inactive”. For the compound `O=C1CCC(C2CCCCC2)CC1`, the Potency entry is “inactive”.

On to `COc1ccc(C(=O)N2CCN(CC(=O)N3CCOCC3)CC2)cc1`, for which the Potency entry is “inactive”. On the same count and under the same terms, next, `COCCC(=O)OC`: “inactive”.

Consider `CC(C)(C)C(=O)C(=O)O`, for which the Potency result is “inactive”. As for `O=C1c2ccccc2C(=O)C1c1ccc2ccccc2n1`, the Potency entry was “inactive”.

`CC1=NN(c2ccc(C(=O)O)cc2)C(=O)C1`: the Potency result was “inactive”. As to `Oc1ccc(Oc2ccccc2)cc1`, the Potency result is “inactive”.

For the compound `CC(C)(O)CCCC1=CCC(C=O)CC1` (stereo not given), the Potency result was “inactive”. The same measure, in the same setting: next, `COc1ccc(C(=O)c2ccc(OC)cc2O)c(O)c1`: “inactive”; `CC1=C(/C=C/C(C)=C\C=C\C(C)=C\C(=O)O)C(C)(C)CCC1`: “inactive”; `Cc1cccc(N(C)C(=S)Oc2ccc3c(c2)CCC3)c1`: “inactive”. For `COc1ccccc1NC(=O)c1cc2ccccc2cc1O`, the Potency result is “inactive”. On the same count and under the same terms, next, `CN(C)CCC=C1c2ccccc2C=Cc2ccccc21`: “inactive”; `O=C(O)c1cccc(Oc2ccccc2)c1`: “inactive”; `COc1ccc([C@@H]2Sc3ccccc3NC(=O)[C@@H]2O)cc1`: “inactive”.

As for `CC(c1cc(C(C)(C)C)cc(C(C)(C)C)c1O)c1cc(C(C)(C)C)cc(C(C)(C)C)c1O`, the Potency result was “inactive”. On the same count and under the same terms, next, `Nc1ccc(S(=O)(=O)NCc2ccccc2)cc1`: “inactive”; `Nc1[nH]c(=O)ncc1F`: “inactive”; `O=Cc1ccccc1[N+](=O)[O-]`: “inactive”. On to `CCC1CCC(CCC(=O)O)C1` (stereo not given), for which the Potency result was “inactive”. `CCCCCCCCCCCCCCCCCC(=O)OCCCCCCCCCCCCCC(C)C`: the Potency result is “inactive”. Turning to `CCCCCCCCCCCCCCCCCl`, the activation was -1.48% [at 19 µM] (inactive). On to `CCCOC(=O)c1ccc(O)cc1`, for which the Potency entry is “inactive”.

The next test shares this target. Description: Dopamine D2 receptor (DRD2) small molecule antagonists, cell-based qHTS assay (AID 1963595; active means well fitted inhibition curve with a large enough effect in the signal ratio in the repeat runs, with a control signal flat; the % refers to the signal ratio). To be noted: HEK293-DRD2 cAMP HTRF antagonist mode; series mostly up to 92.4 µM. The gist of the method: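 HEK293 cells stably expressing DRD2, preincubated with 0.1 mM Ro20-1724 and compounds 10 min, were stimulated with 200 nM NKH477 plus 12 nM quinpirole for 30 min at room temperature; cAMP measured by HTRF (665/620 nm).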
On to `COc1ccc(/C=C/S(=O)(=O)NC(=O)c2ccc(C)cc2Cl)cc1`, for which the Potency entry is “inactive”. `O=C1CCC(C2CCCCC2)CC1`: the Potency entry is “inactive”. For `COc1ccc(C(=O)N2CCN(CC(=O)N3CCOCC3)CC2)cc1`, the Potency entry was “inactive”.

In the case of `COCCC(=O)OC`, the Potency result is “inactive”. Turning to `Cc1nc2ccc(Cl)cc2[nH]1`, the Potency entry was “inactive”. Turning to `CC(C)(C)C(=O)C(=O)O`, the Potency entry is “inactive”. As for `O=C1c2ccccc2C(=O)C1c1ccc2ccccc2n1`, the Potency result is “inactive”. On to `CN1CCN(C2=Nc3cc(F)ccc3Cc3ccccc32)CC1`, for which the Potency result was “inactive”. Still for that read-out and setting: next, `CC1=NN(c2ccc(C(=O)O)cc2)C(=O)C1`: “inactive”; `NS(=O)(=O)Cc1noc2ccccc12`: “inactive”. As for `COc1ccc(C(=O)c2ccc(OC)cc2O)c(O)c1`, the Potency entry is “inactive”.

For `Fc1ccc([C@@H]2CCNC[C@H]2COc2ccc3c(c2)OCO3)cc1`, the Potency result is “inactive”. In the case of `CCOC(=O)O[C@H](C)OC(=O)c1ccc2c(c1)cc(C(=O)NC1CCN(C(C)C)CC1)n2Cc1cc(-c2ccc(Cl)s2)on1`, the Potency is 50.9 µM (active). The same measure, in the same setting: next, `CC1=C(/C=C/C(C)=C\C=C\C(C)=C\C(=O)O)C(C)(C)CCC1`: “inactive”. On the same count and under the same terms, next, `CCCC(=O)OCCC(C)C`: “inactive”; `COc1ccccc1NC(=O)c1cc2ccccc2cc1O`: “inactive”; `O=C(CCBr)N1CCN(C(=O)CCBr)CC1`: “inactive”. Same read-out and setting: next, `CN(C)CCC=C1c2ccccc2C=Cc2ccccc21`: 33.5 µM (active); `O=C(O)c1cccc(Oc2ccccc2)c1`: “inactive”; `COc1ccc([C@@H]2Sc3ccccc3NC(=O)[C@@H]2O)cc1`: “inactive”. For `Oc1ccc(C2CNCCc3c2cc(O)c(O)c3Cl)cc1` (stereo not given), the Potency result is “inactive”. The same measure, in the same setting: next, `CC(c1cc(C(C)(C)C)cc(C(C)(C)C)c1O)c1cc(C(C)(C)C)cc(C(C)(C)C)c1O`: “inactive”. Take `Nc1[nH]c(=O)ncc1F`: the Potency entry is “inactive”. Same read-out and setting: next, `CCC1CCC(CCC(=O)O)C1` (stereo not given): “inactive”; `CCCCCCCCCCCCCCCCCC(=O)OCCCCCCCCCCCCCC(C)C`: “inactive”. Consider `CCCCCCCCCCCCCCCCCl`, for which the activity change, negative = inhibition is 2.16% [at 18.9 µM] (inactive). Regarding `CCCOC(=O)c1ccc(O)cc1`, the Potency entry is “inactive”. In the case of `CC1COc2c(N3CCN(C)CC3)c(F)cc3c(=O)c(C(=O)O)cn1c23` (stereo not given), the Potency entry was “inactive”. Same read-out and setting: next, `CCCCS`: “inactive”.
